Experimental data as given in PubChem BioAssay (EPA / NIEHS).
Values joined by “and” are separate entries in the source; they are usually repeats but may differ in a detail not shown here. Equal entries are not always repeated. Records with an inconclusive call do not appear. A structure can be active in one record and inactive in another. Active and inactive are the calls of the source. How the source made its calls, unless noted: active means hit-call score of the fitted dose curve at least 0.9, where 1 is the maximum; inactive means score below 0.9.

Legend:
[1] = biological target: Nuclear respiratory factor 1 (Homo sapiens) (UniProt Q16656); experiment: ATG_NRF1_CIS: Attagene CIS-FACTORIAL HepG2 Assay for human Nuclear Respiratory Factor 1 (NRF1) Orphan Gene (AID 2282987); details: HepG2 NRF1 cis-element reporter, Attagene multiplex; actives raise or lower the signal
Chain of Nuclear respiratory factor 1 (Homo sapiens) (Q16656 whole entry, looked up): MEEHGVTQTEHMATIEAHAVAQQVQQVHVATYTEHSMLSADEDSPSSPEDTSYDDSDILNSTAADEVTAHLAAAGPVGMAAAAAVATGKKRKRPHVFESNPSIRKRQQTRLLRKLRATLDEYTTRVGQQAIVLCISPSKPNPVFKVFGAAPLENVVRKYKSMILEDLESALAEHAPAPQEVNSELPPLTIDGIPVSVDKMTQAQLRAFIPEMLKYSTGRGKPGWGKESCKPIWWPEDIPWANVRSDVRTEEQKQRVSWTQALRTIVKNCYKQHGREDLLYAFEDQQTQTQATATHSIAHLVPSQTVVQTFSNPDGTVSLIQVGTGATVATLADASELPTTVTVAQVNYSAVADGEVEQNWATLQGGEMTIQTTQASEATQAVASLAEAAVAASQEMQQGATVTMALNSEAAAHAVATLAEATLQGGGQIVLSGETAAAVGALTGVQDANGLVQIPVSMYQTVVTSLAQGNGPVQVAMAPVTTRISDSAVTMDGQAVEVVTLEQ
Procedure, shortened: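 Using DMSO as baseline, gain- or loss-of-signal was fitted for reporter mRNA levels in HepG2 cells transiently transfected with cis-regulated reporter units. Samples were taken 24 h after dosing and read by RT-PCR with capillary electrophoresis.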

[2] = biological target: Myc proto-oncogene protein (Homo sapiens) (UniProt P01106); experiment: ATG_Myc_CIS: Attagene CIS-FACTORIAL HepG2 Assay for human Myelocytomatosis (Myc) Proto-Oncogene Transcription Factor (AID 2282990); details: HepG2, Attagene cis-reporter transcription factor activity; actives raise or lower the signal
Chain of Myc proto-oncogene protein (Homo sapiens) (P01106 whole entry, looked up, the tested form may be a part): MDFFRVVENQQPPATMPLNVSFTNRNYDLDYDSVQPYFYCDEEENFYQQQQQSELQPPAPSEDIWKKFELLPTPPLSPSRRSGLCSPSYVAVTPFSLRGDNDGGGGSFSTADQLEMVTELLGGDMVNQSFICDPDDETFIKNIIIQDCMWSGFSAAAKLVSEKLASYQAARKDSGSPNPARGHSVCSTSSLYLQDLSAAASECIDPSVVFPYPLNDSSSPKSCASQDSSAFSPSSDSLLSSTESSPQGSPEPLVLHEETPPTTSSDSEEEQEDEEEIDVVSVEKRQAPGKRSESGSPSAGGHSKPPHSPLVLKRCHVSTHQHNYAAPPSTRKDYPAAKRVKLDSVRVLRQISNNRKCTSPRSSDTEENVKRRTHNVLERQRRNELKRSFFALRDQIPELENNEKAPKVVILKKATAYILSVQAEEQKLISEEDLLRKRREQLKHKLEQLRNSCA
Procedure, shortened: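 After 24 h chemical treatment of HepG2 cells carrying multiplexed cis-regulated reporter constructs, reporter transcripts quantified by RT-PCR and capillary electrophoresis of fluorescent fragments. Gain or loss fitted against DMSO baseline.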

[3] = ATG_NF_kB_CIS: Attagene CIS-FACTORIAL HepG2 Assay for human Nuclear Factor Kappa B (NF-kB) (AID 2282991); details: HepG2 Attagene cis-factorial NF-kB reporter mRNA; actives raise or lower the signal
Procedure, shortened: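 Endpoint from a 52-component multiplexed HepG2 reporter panel: cis-regulated transcription units transiently transfected, 24 h dosing, reporter mRNA quantified by RT-PCR and capillary electrophoresis, scored as increase or decrease against DMSO.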

[4] = ATG_NRF2_ARE_CIS: Attagene CIS-FACTORIAL HepG2 Assay for human Nuclear Factor Erythroid 2 Related Factor 2 (NFR2) response to Antioxidant Response Elements (ARE) (AID 2282992); details: HepG2 Attagene ARE/NRF2 reporter, transcription factor activity; actives raise or lower the signal;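 on AC50: reporter mRNA level measured by RT-PCR and capillary electrophoresis fluorescence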
Procedure, shortened: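 Transient MRTU transfection of HepG2; 24 h compound exposure; TriZol RNA, RT with oligo(dT), PCR, 6-FAM primer extension, HpaI cut, CE. Bidirectional fit vs DMSO.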

[5] = ATG_Oct_MLP_CIS: Attagene CIS-FACTORIAL HepG2 Assay for human Octamer-Binding Transcription Factor (Oct) (AID 2282993); details: HepG2 Attagene cis-factorial Oct reporter, mRNA; actives raise or lower the signal
Procedure, shortened: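 Using HepG2 cells bearing transfected cis-reporter constructs, mRNA induction was read after 24 h by fluorescent RT-PCR and capillary electrophoresis, with DMSO defining baseline for gain- or loss-of-signal fits.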

[6] = biological target: Cellular tumor antigen p53 (Homo sapiens) (UniProt P04637); experiment: ATG_p53_CIS: Attagene CIS-FACTORIAL HepG2 Assay for human p53 Transcription Factor (AID 2282994); details: HepG2 p53 cis-element reporter, Attagene mRNA; actives raise or lower the signal
Chain of Cellular tumor antigen p53 (Homo sapiens) (P04637 whole entry, looked up): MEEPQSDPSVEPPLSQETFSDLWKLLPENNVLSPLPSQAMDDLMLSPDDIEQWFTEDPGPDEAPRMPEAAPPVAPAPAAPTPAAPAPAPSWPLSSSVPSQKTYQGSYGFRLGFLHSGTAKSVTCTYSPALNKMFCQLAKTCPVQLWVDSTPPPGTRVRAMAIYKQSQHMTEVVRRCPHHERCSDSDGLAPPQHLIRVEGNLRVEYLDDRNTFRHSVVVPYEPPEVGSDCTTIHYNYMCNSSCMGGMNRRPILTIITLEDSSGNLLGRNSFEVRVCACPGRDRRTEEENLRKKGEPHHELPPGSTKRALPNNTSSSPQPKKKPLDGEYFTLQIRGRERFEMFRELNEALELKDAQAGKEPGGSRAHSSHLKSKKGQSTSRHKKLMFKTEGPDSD
Procedure, shortened: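 HepG2, transient MRTU transfection (cis promoter elements, endogenous TFs); 24 h dosing; RNA isolation, RT-PCR, 6-FAM primer extension, HpaI digest, CE fluorescence; bidirectional fit vs DMSO.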

[7] = biological target: human Peroxisome Proliferator-activated Receptor delta (PPARd), PPARD (gene 5467) (UniProt Q03181); experiment: ATG_PPARd_TRANS: Attagene TRANS-FACTORIAL HepG2 Assay for human Peroxisome Proliferator-activated Receptor delta (PPARd) (AID 2283002; active means hit-call score of the fitted dose curve at least 0.9, where 1 is the maximum)
Chain of human Peroxisome Proliferator-activated Receptor delta (PPARd), PPARD (gene 5467) (Q03181 whole entry, looked up, the tested form may be a part): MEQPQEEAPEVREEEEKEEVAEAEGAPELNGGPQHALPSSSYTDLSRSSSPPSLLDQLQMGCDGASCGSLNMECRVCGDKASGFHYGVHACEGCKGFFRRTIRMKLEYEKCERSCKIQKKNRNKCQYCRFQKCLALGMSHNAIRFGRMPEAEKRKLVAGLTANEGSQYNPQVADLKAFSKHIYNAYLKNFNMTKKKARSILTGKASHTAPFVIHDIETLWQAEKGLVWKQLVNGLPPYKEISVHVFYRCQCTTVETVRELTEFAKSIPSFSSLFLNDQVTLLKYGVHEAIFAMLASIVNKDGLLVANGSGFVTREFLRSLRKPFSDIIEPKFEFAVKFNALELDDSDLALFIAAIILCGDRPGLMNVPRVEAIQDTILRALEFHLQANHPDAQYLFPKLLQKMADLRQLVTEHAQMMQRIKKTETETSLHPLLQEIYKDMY
Procedure, shortened: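 Read-out is induced reporter mRNA, quantified by RT-PCR with fluorescent labelling and capillary electrophoresis after 24 h dosing. Cells are HepG2 transiently carrying multiple GAL4-UAS reporter units driven by exogenous NR-GAL4 chimeras; DMSO serves as baseline.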

[8] = biological target: Peroxisome proliferator-activated receptor gamma (Homo sapiens) (UniProt P37231); experiment: ATG_PPARg_TRANS: Attagene TRANS-FACTORIAL HepG2 Assay for human Peroxisome Proliferator-activated Receptor-gamma (PPARg) (AID 2283007; active means hit-call score of the fitted dose curve at least 0.9, where 1 is the maximum)
Chain of Peroxisome proliferator-activated receptor gamma (Homo sapiens) (P37231 whole entry, looked up, the tested form may be a part): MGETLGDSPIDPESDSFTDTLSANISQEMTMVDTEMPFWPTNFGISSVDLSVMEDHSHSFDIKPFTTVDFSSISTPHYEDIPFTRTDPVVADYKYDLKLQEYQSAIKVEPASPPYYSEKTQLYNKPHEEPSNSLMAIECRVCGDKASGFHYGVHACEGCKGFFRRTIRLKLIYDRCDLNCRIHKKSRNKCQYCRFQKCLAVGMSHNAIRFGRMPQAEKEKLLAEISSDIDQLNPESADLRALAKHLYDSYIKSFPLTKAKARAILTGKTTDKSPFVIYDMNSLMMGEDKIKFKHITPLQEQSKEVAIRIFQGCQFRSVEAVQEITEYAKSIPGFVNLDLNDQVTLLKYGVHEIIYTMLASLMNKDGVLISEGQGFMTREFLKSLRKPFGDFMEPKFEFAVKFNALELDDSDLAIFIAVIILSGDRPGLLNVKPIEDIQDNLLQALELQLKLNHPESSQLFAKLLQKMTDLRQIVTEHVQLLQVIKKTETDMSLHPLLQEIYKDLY
Procedure, shortened: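 Endpoint reflects upward reporter mRNA change versus DMSO controls. Setup: transiently transfected HepG2, GAL4-UAS reporters driven by chimeric NR-Gal4, 24 h incubation, RT-PCR with capillary electrophoresis read-out.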

[9] = biological target: Nuclear receptor subfamily 1 group I member 2 (Homo sapiens) (UniProt O75469); experiment: ATG_PXR_TRANS: Attagene TRANS-FACTORIAL HepG2 Assay for human Pregnane X Receptor (PXR) (AID 2283008; active means hit-call score of the fitted dose curve at least 0.9, where 1 is the maximum)
Chain of Nuclear receptor subfamily 1 group I member 2 (Homo sapiens) (O75469 whole entry, looked up, the tested form may be a part): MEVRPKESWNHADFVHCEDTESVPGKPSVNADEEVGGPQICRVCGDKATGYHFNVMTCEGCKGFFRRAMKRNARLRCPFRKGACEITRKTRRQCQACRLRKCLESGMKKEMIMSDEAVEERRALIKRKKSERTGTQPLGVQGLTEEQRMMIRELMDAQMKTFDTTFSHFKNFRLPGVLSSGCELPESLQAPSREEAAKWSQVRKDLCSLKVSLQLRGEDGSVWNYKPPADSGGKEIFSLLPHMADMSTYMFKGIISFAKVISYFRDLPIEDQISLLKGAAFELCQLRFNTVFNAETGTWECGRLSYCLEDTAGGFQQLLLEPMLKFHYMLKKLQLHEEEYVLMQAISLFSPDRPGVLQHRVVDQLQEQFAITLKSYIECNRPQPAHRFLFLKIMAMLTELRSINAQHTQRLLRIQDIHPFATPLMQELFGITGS
Procedure, shortened: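 Read-out is fluorescence of labelled reporter cDNA fragments separated by capillary electrophoresis after RT-PCR and HpaI digestion. Source: HepG2 cells carrying PXR-GAL4/UAS reporter constructs, treated 24 h; activity fitted upward relative to DMSO.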

[10] = BSK_3C_TissueFactor: BioMAP Diversity Plus: 3C Assay for Tissue Factor Biomarker Activity (AID 2282997); details: BioMAP 3C HUVEC, tissue factor biomarker readout; actives raise or lower the signal
Procedure, shortened: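 Dosing of human umbilical vein endothelial cells preceded a 24 h incubation. Tissue Factor was then read by ELISA, with increases and decreases both scored relative to DMSO controls.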

[11] = BSK_3C_uPAR: BioMAP Diversity Plus: 3C Assay for Urokinase-type plasminogen activator receptor (uPAR) Biomarker Activity (AID 2282998); details: BioMAP 3C HUVEC, uPAR biomarker ELISA; actives raise or lower the signal
Procedure, shortened: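 In this endothelial cell-based assay, human umbilical vein primary cells were treated with chemicals and harvested at 24 h. uPAR was quantified using ELISA, with gains or losses fitted relative to DMSO controls.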

[12] = BSK_3C_VCAM1: BioMAP Diversity Plus: 3C Assay for Vascular cell adhesion molecule 1 (VCAM1) Biomarker Activity (AID 2282999); details: BioMAP 3C HUVEC, VCAM1 ELISA, cytokine-stimulated; actives raise or lower the signal
Procedure, shortened: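 Endothelial cells from human umbilical vein are treated with test chemical. At 24 h, VCAM-1 is measured by ELISA, and responses in either direction are fitted relative to DMSO.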

[13] = BSK_4H_Eotaxin3: BioMAP Diversity Plus: 4H Assay for Eotaxin 3 Biomarker Activity (AID 2283000); details: primary human endothelial cells (HUVEC); actives raise or lower the signal
Procedure, shortened: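 Human umbilical vein endothelial cells (BSK_4H system) dosed with test chemical; Eotaxin-3 (CCL26) measured by ELISA 24 h after dosing. Bidirectional curve fitting relative to DMSO negative control as baseline.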

[14] = biological target: human Peroxisome Proliferator-activated Receptor alpha (PPARa), PPARA (gene 5465) (UniProt Q07869); experiment: ATG_PPARa_TRANS: Attagene TRANS-FACTORIAL HepG2 Assay for human Peroxisome Proliferator-activated Receptor alpha (PPARa) (AID 2283001; active means hit-call score of the fitted dose curve at least 0.9, where 1 is the maximum)
Chain of human Peroxisome Proliferator-activated Receptor alpha (PPARa), PPARA (gene 5465) (Q07869 whole entry, looked up, the tested form may be a part): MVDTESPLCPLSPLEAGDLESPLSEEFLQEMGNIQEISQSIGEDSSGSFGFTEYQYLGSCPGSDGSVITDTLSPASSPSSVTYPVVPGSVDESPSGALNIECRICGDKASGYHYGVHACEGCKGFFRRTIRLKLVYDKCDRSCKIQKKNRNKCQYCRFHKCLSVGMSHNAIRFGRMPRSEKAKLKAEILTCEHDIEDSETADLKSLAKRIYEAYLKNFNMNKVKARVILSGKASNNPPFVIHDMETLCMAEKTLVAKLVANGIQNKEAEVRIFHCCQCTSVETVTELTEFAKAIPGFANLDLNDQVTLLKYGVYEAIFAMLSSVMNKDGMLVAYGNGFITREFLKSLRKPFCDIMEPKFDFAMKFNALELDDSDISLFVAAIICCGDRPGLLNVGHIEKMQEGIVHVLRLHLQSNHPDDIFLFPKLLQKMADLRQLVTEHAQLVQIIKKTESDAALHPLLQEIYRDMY
Procedure, shortened: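 Read-out is fluorescence of reporter cDNA fragments resolved by capillary electrophoresis after RT-PCR. Human HepG2 liver cells carried transfected PPARa-Gal4 chimera and GAL4-UAS reporter units, treated 24 h; activity scored as increase over DMSO.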

[15] = read-out: Intercellular Adhesion Molecule 1 (ICAM1), ICAM1 (gene 3383); experiment: BSK_3C_ICAM1: BioMAP Diversity Plus: 3C Assay for Intercellular Adhesion Molecule 1 (ICAM1) Biomarker Activity (AID 2283003); details: primary human endothelial cells (HUVEC); actives raise or lower the signal
Procedure, shortened: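 HUVEC primary cells stimulated under 3C conditions; ICAM1 measured by ELISA 24 h after compound dosing. Curves fitted bidirectionally against the DMSO baseline. Overt cytotoxicity checked by SRB staining of parallel cultures.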

[16] = BSK_3C_Proliferation: Cell Proliferation Assessment in the BioMAP Diversity Plus: 3C Assay (AID 2283006); details: primary human endothelial cells (HUVEC);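 on AC50: potency may reflect either rise or fall in cell number versus DMSO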
Procedure, shortened: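 Subconfluent HUVEC (3C system) cultured with chemical; relative cell number read at 48 h by sulforhodamine B total-protein staining (0.1% SRB after 10% TCA fixation, 560 nm). Bidirectional fit relative to DMSO.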

[17] = biological target: human Retinoic Acid Receptor beta (RARb), RARB (gene 5915) (UniProt P10826); experiment: ATG_RARb_TRANS: Attagene TRANS-FACTORIAL HepG2 Assay for human Retinoic Acid Receptor beta (AID 2283004; active means hit-call score of the fitted dose curve at least 0.9, where 1 is the maximum)
Chain of human Retinoic Acid Receptor beta (RARb), RARB (gene 5915) (P10826 whole entry, looked up, the tested form may be a part): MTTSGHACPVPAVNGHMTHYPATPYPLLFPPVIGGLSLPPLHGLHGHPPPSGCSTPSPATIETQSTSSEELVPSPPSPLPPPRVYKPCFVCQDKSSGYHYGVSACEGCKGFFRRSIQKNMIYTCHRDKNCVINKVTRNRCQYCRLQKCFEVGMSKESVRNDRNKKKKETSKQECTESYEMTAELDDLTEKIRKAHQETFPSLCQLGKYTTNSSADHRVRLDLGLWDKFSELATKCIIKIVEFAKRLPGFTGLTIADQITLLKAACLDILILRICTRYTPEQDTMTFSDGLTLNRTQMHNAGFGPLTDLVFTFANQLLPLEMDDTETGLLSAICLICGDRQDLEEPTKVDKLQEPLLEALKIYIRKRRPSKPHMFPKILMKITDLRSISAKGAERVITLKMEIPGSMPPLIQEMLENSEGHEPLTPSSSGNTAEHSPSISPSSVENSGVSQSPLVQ
Procedure, shortened: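 Induction of reporter mRNA from a chimeric RARb-Gal4 construct was measured by RT-PCR, FAM labelling, HpaI digestion and capillary electrophoresis. Measurements followed 24 h compound treatment of transiently transfected human HepG2 liver cells, with DMSO as baseline.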

[18] = biological target: Retinoic acid receptor alpha (Homo sapiens) (UniProt P10276); experiment: ATG_RARa_TRANS: Attagene TRANS-FACTORIAL HepG2 Assay for human Retinoic Acid Receptor alpha (RARa) (AID 2283005; active means hit-call score of the fitted dose curve at least 0.9, where 1 is the maximum)
Chain of Retinoic acid receptor alpha (Homo sapiens) (P10276 whole entry, looked up, the tested form may be a part): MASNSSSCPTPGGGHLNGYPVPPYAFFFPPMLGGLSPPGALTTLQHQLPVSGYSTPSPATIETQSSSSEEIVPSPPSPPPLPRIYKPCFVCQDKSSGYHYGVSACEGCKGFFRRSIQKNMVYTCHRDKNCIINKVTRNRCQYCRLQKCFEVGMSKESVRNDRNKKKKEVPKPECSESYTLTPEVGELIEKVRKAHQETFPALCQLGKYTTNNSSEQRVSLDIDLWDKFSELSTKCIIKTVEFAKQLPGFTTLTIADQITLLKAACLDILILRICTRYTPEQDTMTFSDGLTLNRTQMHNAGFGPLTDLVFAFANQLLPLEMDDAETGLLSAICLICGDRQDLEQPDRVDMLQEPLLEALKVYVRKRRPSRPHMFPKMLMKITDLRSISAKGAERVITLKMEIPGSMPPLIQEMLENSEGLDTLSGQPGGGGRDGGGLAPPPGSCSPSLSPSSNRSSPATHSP
Procedure, shortened: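 Reporter transcripts, measured by RT-PCR with fluorescent labeling and capillary electrophoresis after 24 h dosing, reflect activity of an exogenous human RARa–GAL4 fusion in transiently transfected HepG2. Fitted for increase relative to DMSO.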

Measured: AC50

C(=C(c1ccccc1)c1ccccc1)c1ccccc1
inactive: [1] | [2] | [3] | [5] | [6] | [7] | [8]
active: [4] 25.2 µM | [9] 7.71 µM

O=C(O)C(F)(F)C(F)(F)C(F)(F)F
inactive: [1] | [2] | [3] | [4] | [5] | [6] | [10] | [11] | [12] | [13] | [14] | [7] | [15] | [16] | [9]

NC(=O)C(F)(F)C(F)(F)C(F)(F)C(F)(F)F
inactive: [1] | [2] | [3] | [4] | [5] | [6] | [10] | [11] | [12] | [13] | [14] | [15] | [17] | [16] | [8] | [9]

O=S(=O)(O)c1ccc2ccccc2c1
active: [9] 21 µM
inactive: [1] | [2] | [3] | [4] | [5] | [6] | [14] | [7] | [8] | [9]

CCCCCCOC(=O)c1ccccc1O
inactive: [1] | [2] | [3] | [4] | [5] | [6] | [14] | [7] | [8] | [9]
active: [10] 48 µM and 38.5 µM | [11] 24.5 µM and 41.1 µM | [12] 38.1 µM and 37.2 µM | [13] 37.6 µM and 43.5 µM | [15] 38.6 µM and 47 µM | [16] 35.3 µM and 40.9 µM

O=S(=O)(OCC(F)F)C(F)(F)F
inactive: [1] | [2] | [3] | [4] | [5] | [6] | [10] | [11] | [12] | [13] | [14] | [7] | [15] | [16] | [9]

C=CC(=O)OCC(F)(F)C(F)(F)C(F)(F)C(F)(F)C(F)(F)C(F)(F)C(F)(F)F
active: [4] 50 µM | [16] 30 µM
inactive: [1] | [2] | [3] | [5] | [6] | [10] | [11] | [12] | [13] | [14] | [7] | [8] | [9]

CCO[Si](CCC(F)(F)C(F)(F)C(F)(F)C(F)(F)C(F)(F)C(F)(F)F)(OCC)OCC
inactive: [1] | [2] | [3] | [4] | [5] | [6] | [10] | [11] | [12] | [13] | [14] | [7] | [16] | [9]

O[Si](c1ccccc1)(c1ccccc1)c1ccccc1
inactive: [2] | [3] | [5] | [6] | [10] | [12] | [14] | [7] | [15] | [18]
active: [1] 100 µM | [4] 31.1 µM | [11] 32.9 µM | [13] 30.1 µM | [16] 24.4 µM | [9] 0.68 µM

CCCCCCC(C)OC(=O)CCCCC(=O)OC(C)CCCCCC (configuration not stated)
inactive: [1] | [2] | [3] | [4] | [5] | [6] | [10] | [11] | [12] | [13] | [14] | [7] | [15] | [16] | [9]
